Out of some 5,500 compounds screened, about 2,000 (36%) were called active. Not shown: some 18% with an inconclusive outcome. Rule as the data show it: active = normalized growth mostly below about 0.91 (no sharp cut-off); inconclusive = no clear call, values can overlap the other calls; inactive = mostly above about 0.92. This is one part of the list.
Assay: chemical genetic growth profiling, strain panel (AID 1159580);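 also: tested at 20 µM; growth read once vehicle control cultures reached saturation at 30 °C; 1 = growth at the plate median or of vehicle wells; lower values mean less growth of the strain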
Details: growth OD

Measured: normalized growth

CO[C@H]1CC(O[C@@H]2/C(C)=C/C[C@@H]3C[C@@H](C[C@]4(CC[C@H](C)[C@@H](C5CCCCC5)O4)O3)OC(=O)[C@@H]3C=C(C)/C(=N\O)[C@H]4OC/C(=C\C=C\[C@@H]2C)[C@]43O)O[C@@H](C)C1O (stereo not given in full)
inactive: S. cerevisiae deletion strains, locus YKL009W, strain mrt4, stronger effect = lower value 0.975 | S. cerevisiae deletion strains, locus YKL068W, stronger effect = lower value 1 | S. cerevisiae deletion strains, locus YKL085W, strain MDH1 (second series), stronger effect = lower value 0.997 | S. cerevisiae deletion strains, locus YKL085W, strain MDH1, stronger effect = lower value 0.997 | S. cerevisiae deletion strains, locus YKL160W, strain elf1, stronger effect = lower value 0.993 | S. cerevisiae deletion strains, locus YKL190W, strain CNB1, stronger effect = lower value 0.982 | S. cerevisiae deletion strains, locus YKR026C, strain gcn3, stronger effect = lower value 1.02 | S. cerevisiae deletion strains, locus YKR091W, strain srl3, stronger effect = lower value 1.01 | S. cerevisiae deletion strains, locus YLL001W, strain dnm1, stronger effect = lower value 0.974 | S. cerevisiae deletion strains, locus YLL026W, stronger effect = lower value 1.01 | S. cerevisiae deletion strains, locus YLL041C, strain sdh2, stronger effect = lower value 1.01 | S. cerevisiae deletion strains, locus YLR027C, strain aat2, stronger effect = lower value 1.01 | S. cerevisiae deletion strains, locus YLR058C, strain SHM2, stronger effect = lower value 0.987 | S. cerevisiae deletion strains, locus YLR102C, strain apc9, stronger effect = lower value 0.997 | S. cerevisiae deletion strains, locus YLR221C, strain rsa3, stronger effect = lower value 1.01 | S. cerevisiae deletion strains, locus YLR258W, strain gsy2, stronger effect = lower value 1 | S. cerevisiae deletion strains, locus YLR268W, strain sec22, stronger effect = lower value 0.928 | S. cerevisiae deletion strains, locus YLR320W, strain mms22, stronger effect = lower value 0.96 | S. cerevisiae deletion strains, locus YLR330W, strain CHS5, stronger effect = lower value 0.978 | S. cerevisiae deletion strains, locus YLR342W, strain FKS1, stronger effect = lower value 0.985 | S. cerevisiae deletion strains, locus YLR357W, strain rsc2, stronger effect = lower value 0.854 | S. cerevisiae deletion strains, locus YLR370C, strain arc18, stronger effect = lower value 0.993 | S. cerevisiae deletion strains, locus YLR371W, strain rom2, stronger effect = lower value 0.995 | S. cerevisiae deletion strains, locus YLR384C, strain iki3, stronger effect = lower value 1.01 | S. cerevisiae deletion strains, locus YLR418C, strain cdc73, stronger effect = lower value 0.936 | S. cerevisiae deletion strains, locus YML016C, strain PPZ1, stronger effect = lower value 0.995 | S. cerevisiae deletion strains, locus YML032C, strain rad52, stronger effect = lower value 0.987 | S. cerevisiae deletion strains, locus YML120C, strain ndi1, stronger effect = lower value 0.995 | S. cerevisiae deletion strains, locus YML124C, strain tub3, stronger effect = lower value 1 | S. cerevisiae deletion strains, locus YMR058W, strain fet3, stronger effect = lower value 1.02 | S. cerevisiae deletion strains, locus YMR078C, strain ctf18, stronger effect = lower value 0.986 | S. cerevisiae deletion strains, locus YMR125W, strain sto1, stronger effect = lower value 1.03 | S. cerevisiae deletion strains, locus YMR129W, stronger effect = lower value 1.02 | S. cerevisiae deletion strains, locus YMR205C, strain PFK2, stronger effect = lower value 0.997 | S. cerevisiae deletion strains, locus YMR223W, strain ubp8, stronger effect = lower value 0.993 | S. cerevisiae deletion strains, locus YMR231W, strain pep5, stronger effect = lower value 0.998 | S. cerevisiae deletion strains, locus YMR263W, strain SAP30, stronger effect = lower value 0.977 | S. cerevisiae deletion strains, locus YMR307W, strain GAS1, stronger effect = lower value 0.911 | S. cerevisiae deletion strains, locus YNL067W, strain RPL9B, stronger effect = lower value 0.988 | S. cerevisiae deletion strains, locus YNL071W, strain lat1, stronger effect = lower value 1.02 | S. cerevisiae deletion strains, locus YNL209W, strain ssb2, stronger effect = lower value 0.977 | S. cerevisiae deletion strains, locus YNL233W, strain BNI4, stronger effect = lower value 0.971 | S. cerevisiae deletion strains, locus YNL248C, strain rpa49, stronger effect = lower value 1.03 | S. cerevisiae deletion strains, locus YNL250W, strain rad50, stronger effect = lower value 0.967 | S. cerevisiae deletion strains, locus YNL271C, strain bni1, stronger effect = lower value 0.922 | S. cerevisiae deletion strains, locus YNL298W, strain CLA4, stronger effect = lower value 0.933 | S. cerevisiae deletion strains, locus YNL307C, strain MCK1, stronger effect = lower value 0.957 | S. cerevisiae deletion strains, locus YNL322C, strain KRE1 (second series), stronger effect = lower value 1.02 | S. cerevisiae deletion strains, locus YNL322C, strain KRE1, stronger effect = lower value 0.99 | S. cerevisiae deletion strains, locus YNR049C, strain mso1, stronger effect = lower value 0.984 | S. cerevisiae deletion strains, locus YNR052C, strain pop2, stronger effect = lower value 0.99 | S. cerevisiae deletion strains, locus YOL006C, strain TOP1, stronger effect = lower value 0.901 | S. cerevisiae deletion strains, locus YOL012C, strain htz1 0.49 | S. cerevisiae deletion strains, locus YOL147C, strain pex11, stronger effect = lower value 1.01 | S. cerevisiae deletion strains, locus YOR001W, strain rrp6, stronger effect = lower value 0.986 | S. cerevisiae deletion strains, locus YOR061W, strain CKA2, stronger effect = lower value 0.98 | S. cerevisiae deletion strains, locus YOR069W, strain VPS5, stronger effect = lower value 0.99 | S. cerevisiae deletion strains, locus YOR070C, strain gyp1, stronger effect = lower value 0.994 | S. cerevisiae deletion strains, locus YOR080W, strain dia2, stronger effect = lower value 1.02 | S. cerevisiae deletion strains, locus YOR083W, strain WHI5, stronger effect = lower value 1 | S. cerevisiae deletion strains, locus YOR106W, strain vam3, stronger effect = lower value 1.05 | S. cerevisiae deletion strains, locus YOR136W, strain idh2, stronger effect = lower value 0.974 | S. cerevisiae deletion strains, locus YOR144C, strain elg1, stronger effect = lower value 0.999 | S. cerevisiae deletion strains, locus YOR184W, strain ser1, stronger effect = lower value 0.991 | S. cerevisiae deletion strains, locus YOR231W, strain MKK1, stronger effect = lower value 0.962 | S. cerevisiae deletion strains, locus YOR265W, strain rbl2, stronger effect = lower value 0.995 | S. cerevisiae deletion strains, locus YOR270C, strain vph1, stronger effect = lower value 0.991 | S. cerevisiae deletion strains, locus YOR290C, strain snf2, stronger effect = lower value 1.04 | S. cerevisiae deletion strains, locus YOR316C, strain cot1, stronger effect = lower value 0.99 | S. cerevisiae deletion strains, locus YPL055C, strain LGE1, stronger effect = lower value 1 | S. cerevisiae deletion strains, locus YPL078C, strain atp4, stronger effect = lower value 1.03 | S. cerevisiae deletion strains, locus YPL240C, strain hsp82, stronger effect = lower value 1.01 | S. cerevisiae deletion strains, locus YPL241C, strain CIN2, stronger effect = lower value 0.979 | S. cerevisiae deletion strains, locus YPR119W, strain clb2, stronger effect = lower value 0.995 | S. cerevisiae deletion strains, locus YPR141C, strain kar3, stronger effect = lower value 0.992 | S. cerevisiae deletion strains, locus YPR163C, strain tif3, stronger effect = lower value 0.972 | S. cerevisiae deletion strains, locus YPR167C, strain met16, stronger effect = lower value 0.985 | S. cerevisiae deletion strains, strain wtn01, stronger effect = lower value 0.996 | S. cerevisiae strains, strain wild type, stronger effect = lower value 0.985
active: S. cerevisiae deletion strains, locus YJR066W, strain TOR1, stronger effect = lower value 0.659 | S. cerevisiae deletion strains, locus YKR001C, strain vps1, stronger effect = lower value 0.745 | S. cerevisiae deletion strains, locus YLR039C, strain RIC1, stronger effect = lower value 0.492 | S. cerevisiae deletion strains, locus YLR113W, strain HOG1, stronger effect = lower value 0.284 | S. cerevisiae deletion strains, locus YLR262C, strain YPT6 (second series), stronger effect = lower value 0.312 | S. cerevisiae deletion strains, locus YLR262C, strain YPT6, stronger effect = lower value 0.415 | S. cerevisiae deletion strains, locus YLR342W, strain FKS1 (second series), stronger effect = lower value 0.526 | S. cerevisiae deletion strains, locus YNL183C, strain NPR1, stronger effect = lower value 0.512 | S. cerevisiae deletion strains, locus YPL051W, strain arl3, stronger effect = lower value 0.8 | S. cerevisiae deletion strains, locus YPL106C, strain sse1, stronger effect = lower value 0.62 | S. cerevisiae deletion strains, locus YPL256C, strain CLN2, stronger effect = lower value 0.629
